Results published in the supplement of paper PMC10849652.
Targets with a hit are over-represented here; the source holds about 8,800 in all. About 0.5% of all pairs of compound and target were hits. Unmarked numbers belong to inactive results.

Assays:
Assay in all cases: log2 fold change, soluble protein after heating vs DMSO (PISA); higher = thermal stabilisation; K562 lysate, 10 uM; active = over 0.2 and 3.5 SD of the protein, either way, in both replicates (recomputed)
dasatinib = compound: Cc1nc(Nc2ncc(C(=O)Nc3c(C)cccc3Cl)s2)cc(N2CCN(CCO)CC2)n1 [dasatinib]
Summary of the method: (§1)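 To prepare the extract, K562 pellets were dounce-homogenised in PBS pH 7.4 with 1 mM MgCl2, giving crude material at 1 mg/mL protein. This was treated with 10 μM compound for 30 min, then heated in aliquots for 3 min over 48°C-58°C before pooling and addition of NP-40 to 0.5% at 4°C. Centrifugation at 21,000xg for 90 min left soluble protein in the supernatant, which TMTpro 16plex LC-MS/MS quantified with equalised channel sums. Results are log-two fold changes in thermal stability compared with solvent controls, from duplicates.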

[1] = compound: Cn1cc(-c2ccc3c(c2)CCN3C(=O)Cc2cccc(C(F)(F)F)c2)c2c(N)ncnc21
Summary of the method: as §1

quisinostat = compound: Cn1cc(CNCC2CCN(c3ncc(C(=O)NO)cn3)CC2)c2ccccc21 [quisinostat]
Summary of the method: as §1

[2] = compound: NC(=O)Nc1cc(-c2cccc(F)c2)sc1C(=O)N[C@H]1CCCNC1
Summary of the method: as §1

[3] = compound: NC(=O)c1cnc(N[C@@H]2CCCC[C@@H]2N)nc1Nc1cccc(-n2nccn2)c1
Summary of the method: as §1

[4] = compound: NC1(c2ccc(-c3nc4ccn5c(=O)[nH]nc5c4cc3-c3ccccc3)cc2)CCC1
Summary of the method: as §1

nilotinib = compound: Cc1cn(-c2cc(NC(=O)c3ccc(C)c(Nc4nccc(-c5cccnc5)n4)c3)cc(C(F)(F)F)c2)cn1 [nilotinib]
Summary of the method: as §1

[5] = compound: Cc1nc(Nc2n[nH]c3c2CN(C(=O)N[C@H](CN(C)C)c2ccccc2)C3(C)C)c2sccc2n1
Summary of the method: as §1

[6] = compound: Cc1ncc(-c2ccnc(Nc3ccc(S(C)(=O)=O)cc3)n2)n1C(C)C
Summary of the method: as §1

tipifarnib = compound: Cn1cncc1[C@@](N)(c1ccc(Cl)cc1)c1ccc2c(c1)c(-c1cccc(Cl)c1)cc(=O)n2C [tipifarnib]
Summary of the method: as §1

Chain of UniProt Q9Y2H6 (Q9Y2H6 whole entry, looked up): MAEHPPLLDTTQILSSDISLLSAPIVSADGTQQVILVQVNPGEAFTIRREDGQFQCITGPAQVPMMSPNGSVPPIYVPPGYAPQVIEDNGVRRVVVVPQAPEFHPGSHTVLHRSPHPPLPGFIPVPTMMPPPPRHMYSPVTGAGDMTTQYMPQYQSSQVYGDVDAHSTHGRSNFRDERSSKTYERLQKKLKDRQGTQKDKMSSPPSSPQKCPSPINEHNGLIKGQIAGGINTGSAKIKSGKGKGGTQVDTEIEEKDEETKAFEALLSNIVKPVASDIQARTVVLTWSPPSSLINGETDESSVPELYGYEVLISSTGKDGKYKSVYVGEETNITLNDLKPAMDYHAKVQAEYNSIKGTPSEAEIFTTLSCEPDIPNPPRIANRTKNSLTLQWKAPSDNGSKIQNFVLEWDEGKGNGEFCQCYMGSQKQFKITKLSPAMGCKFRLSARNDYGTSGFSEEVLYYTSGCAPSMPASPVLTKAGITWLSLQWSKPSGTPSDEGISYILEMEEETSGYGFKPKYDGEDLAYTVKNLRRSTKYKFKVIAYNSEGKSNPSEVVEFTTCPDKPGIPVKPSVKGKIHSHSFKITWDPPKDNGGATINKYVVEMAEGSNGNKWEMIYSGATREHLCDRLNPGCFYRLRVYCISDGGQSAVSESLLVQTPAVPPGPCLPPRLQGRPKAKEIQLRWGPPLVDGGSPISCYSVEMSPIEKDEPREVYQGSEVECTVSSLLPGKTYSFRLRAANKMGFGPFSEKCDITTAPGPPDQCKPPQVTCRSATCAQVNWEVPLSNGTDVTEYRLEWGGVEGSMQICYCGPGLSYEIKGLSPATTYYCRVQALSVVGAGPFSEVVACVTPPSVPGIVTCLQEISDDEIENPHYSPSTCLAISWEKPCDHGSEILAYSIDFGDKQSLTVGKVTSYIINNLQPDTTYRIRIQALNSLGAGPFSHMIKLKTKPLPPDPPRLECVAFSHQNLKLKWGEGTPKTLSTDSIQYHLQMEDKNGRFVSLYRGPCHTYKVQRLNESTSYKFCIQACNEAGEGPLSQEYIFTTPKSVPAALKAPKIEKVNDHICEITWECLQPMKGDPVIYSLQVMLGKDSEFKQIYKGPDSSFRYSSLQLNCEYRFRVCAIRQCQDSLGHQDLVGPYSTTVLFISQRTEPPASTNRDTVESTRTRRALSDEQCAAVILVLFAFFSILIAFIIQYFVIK
Chain of UniProt Q92616 (Q92616 whole entry, looked up): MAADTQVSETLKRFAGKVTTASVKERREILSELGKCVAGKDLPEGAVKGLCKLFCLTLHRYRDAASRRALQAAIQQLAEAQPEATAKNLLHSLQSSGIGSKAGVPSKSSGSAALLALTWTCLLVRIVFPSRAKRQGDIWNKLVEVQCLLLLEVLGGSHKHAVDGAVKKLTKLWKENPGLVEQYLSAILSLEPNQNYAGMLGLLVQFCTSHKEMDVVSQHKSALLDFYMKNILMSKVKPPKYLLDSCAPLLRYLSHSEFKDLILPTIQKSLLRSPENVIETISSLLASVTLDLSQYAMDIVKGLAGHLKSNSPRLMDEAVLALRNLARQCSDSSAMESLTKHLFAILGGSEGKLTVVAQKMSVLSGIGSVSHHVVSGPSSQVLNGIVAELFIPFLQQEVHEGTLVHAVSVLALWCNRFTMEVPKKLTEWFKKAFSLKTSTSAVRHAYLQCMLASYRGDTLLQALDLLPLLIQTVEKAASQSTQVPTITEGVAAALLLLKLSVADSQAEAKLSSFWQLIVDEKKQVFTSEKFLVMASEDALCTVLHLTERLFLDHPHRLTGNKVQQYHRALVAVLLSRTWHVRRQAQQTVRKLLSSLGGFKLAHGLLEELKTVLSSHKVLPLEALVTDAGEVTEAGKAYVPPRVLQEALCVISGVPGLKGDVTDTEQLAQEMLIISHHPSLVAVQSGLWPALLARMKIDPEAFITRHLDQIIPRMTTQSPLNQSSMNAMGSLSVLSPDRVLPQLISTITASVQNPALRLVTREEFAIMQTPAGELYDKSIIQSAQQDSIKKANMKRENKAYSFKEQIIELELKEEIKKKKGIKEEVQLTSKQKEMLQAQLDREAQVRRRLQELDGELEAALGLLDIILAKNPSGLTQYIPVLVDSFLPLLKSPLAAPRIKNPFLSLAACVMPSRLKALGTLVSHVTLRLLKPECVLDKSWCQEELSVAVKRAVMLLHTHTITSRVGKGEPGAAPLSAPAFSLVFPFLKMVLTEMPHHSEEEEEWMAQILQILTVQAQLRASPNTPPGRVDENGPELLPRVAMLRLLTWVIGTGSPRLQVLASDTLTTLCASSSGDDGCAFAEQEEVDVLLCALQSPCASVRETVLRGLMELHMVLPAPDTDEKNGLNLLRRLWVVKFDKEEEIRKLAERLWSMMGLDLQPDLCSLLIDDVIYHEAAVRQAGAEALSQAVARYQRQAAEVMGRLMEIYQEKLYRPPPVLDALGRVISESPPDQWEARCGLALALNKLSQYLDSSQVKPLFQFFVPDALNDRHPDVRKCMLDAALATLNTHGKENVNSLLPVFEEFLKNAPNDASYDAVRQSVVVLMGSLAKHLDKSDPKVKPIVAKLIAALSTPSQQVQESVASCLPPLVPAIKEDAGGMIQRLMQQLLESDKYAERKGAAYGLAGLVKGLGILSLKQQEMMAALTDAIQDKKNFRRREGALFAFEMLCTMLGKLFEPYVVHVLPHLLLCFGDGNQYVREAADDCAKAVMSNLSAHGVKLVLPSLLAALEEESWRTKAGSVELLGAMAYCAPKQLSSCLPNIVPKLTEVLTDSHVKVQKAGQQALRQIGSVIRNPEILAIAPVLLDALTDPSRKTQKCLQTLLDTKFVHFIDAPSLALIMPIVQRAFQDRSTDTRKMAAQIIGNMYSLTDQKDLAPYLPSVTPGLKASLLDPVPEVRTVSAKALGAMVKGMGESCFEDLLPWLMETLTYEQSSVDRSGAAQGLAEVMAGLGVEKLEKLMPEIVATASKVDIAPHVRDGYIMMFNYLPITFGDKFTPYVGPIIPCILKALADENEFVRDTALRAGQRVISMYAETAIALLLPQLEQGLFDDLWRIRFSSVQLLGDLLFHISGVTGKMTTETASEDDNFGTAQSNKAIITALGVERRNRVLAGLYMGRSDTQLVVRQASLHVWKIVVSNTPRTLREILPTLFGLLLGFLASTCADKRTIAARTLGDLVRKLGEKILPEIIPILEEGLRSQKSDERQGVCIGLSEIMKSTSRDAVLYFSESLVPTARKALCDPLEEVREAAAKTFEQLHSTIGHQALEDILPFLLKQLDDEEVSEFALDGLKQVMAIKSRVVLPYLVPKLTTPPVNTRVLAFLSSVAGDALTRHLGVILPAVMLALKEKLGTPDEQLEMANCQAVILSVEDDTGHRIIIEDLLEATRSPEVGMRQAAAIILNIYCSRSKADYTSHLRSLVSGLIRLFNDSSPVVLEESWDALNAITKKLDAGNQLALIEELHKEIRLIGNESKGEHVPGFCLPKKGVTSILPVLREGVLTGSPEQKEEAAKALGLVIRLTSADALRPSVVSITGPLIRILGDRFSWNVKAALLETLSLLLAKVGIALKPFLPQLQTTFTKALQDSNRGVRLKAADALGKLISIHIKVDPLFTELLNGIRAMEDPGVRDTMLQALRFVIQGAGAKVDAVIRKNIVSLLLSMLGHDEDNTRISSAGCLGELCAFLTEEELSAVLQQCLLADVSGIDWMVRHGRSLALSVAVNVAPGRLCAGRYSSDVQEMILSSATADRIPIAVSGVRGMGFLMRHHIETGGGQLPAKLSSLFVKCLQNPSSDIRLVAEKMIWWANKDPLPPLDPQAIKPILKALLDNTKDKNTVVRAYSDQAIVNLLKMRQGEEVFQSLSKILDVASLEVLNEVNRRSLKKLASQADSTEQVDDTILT
Chain of UniProt Q9H8W3 (Q9H8W3 whole entry, looked up): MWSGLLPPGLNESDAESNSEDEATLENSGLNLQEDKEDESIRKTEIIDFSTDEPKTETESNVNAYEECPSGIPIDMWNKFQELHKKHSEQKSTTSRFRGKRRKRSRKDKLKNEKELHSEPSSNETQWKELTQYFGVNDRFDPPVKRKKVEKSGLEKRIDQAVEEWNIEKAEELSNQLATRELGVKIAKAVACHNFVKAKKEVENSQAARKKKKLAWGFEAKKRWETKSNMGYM
Chain of UniProt P02774 (P02774 whole entry, looked up): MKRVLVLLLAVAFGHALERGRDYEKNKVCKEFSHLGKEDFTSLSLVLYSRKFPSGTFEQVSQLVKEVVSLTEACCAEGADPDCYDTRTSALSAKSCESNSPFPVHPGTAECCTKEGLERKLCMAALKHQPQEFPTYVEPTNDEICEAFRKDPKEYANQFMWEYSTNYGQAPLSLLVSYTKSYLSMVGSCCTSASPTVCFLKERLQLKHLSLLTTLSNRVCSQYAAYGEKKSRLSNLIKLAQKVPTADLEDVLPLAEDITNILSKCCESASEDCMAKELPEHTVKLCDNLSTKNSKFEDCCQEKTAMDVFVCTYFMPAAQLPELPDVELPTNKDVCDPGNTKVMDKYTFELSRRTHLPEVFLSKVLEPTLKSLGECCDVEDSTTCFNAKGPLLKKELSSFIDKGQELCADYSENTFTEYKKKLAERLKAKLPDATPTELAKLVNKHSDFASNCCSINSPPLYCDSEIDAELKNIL
Chain of UniProt Q9Y6B2 (Q9Y6B2 whole entry, looked up): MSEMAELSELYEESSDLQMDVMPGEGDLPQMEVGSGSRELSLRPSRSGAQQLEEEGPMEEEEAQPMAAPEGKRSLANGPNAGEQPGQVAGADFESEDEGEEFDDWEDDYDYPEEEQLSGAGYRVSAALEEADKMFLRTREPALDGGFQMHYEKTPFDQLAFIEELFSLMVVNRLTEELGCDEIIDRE
Chain of UniProt Q9NRW4 (Q9NRW4 whole entry, looked up): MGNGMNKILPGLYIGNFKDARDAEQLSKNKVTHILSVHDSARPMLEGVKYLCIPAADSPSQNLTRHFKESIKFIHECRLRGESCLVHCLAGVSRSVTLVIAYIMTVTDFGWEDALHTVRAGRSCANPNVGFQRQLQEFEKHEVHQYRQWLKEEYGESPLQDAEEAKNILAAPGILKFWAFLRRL

Target | log2 fold change (dasatinib) | log2 fold change [1] | log2 fold change (quisinostat) | log2 fold change [2] | log2 fold change [3] | log2 fold change [4] | log2 fold change (nilotinib) | log2 fold change [5] | log2 fold change [6] | log2 fold change (tipifarnib)
GDE1 (UniProt Q9NZC3) | 0.012 | -0.012 | 0.085 | 0.029 | -0.02 | -0.022 | – | – | – | –
FOXJ2 (UniProt Q9P0K8) | 0.056 | 0.018 | – | – | – | -0.111 | 0.033 | 0.29 | 0.077 | -0.293
FAT2 (UniProt Q9NYQ8) | – | – | -0.978 (active) | 0.36 | 0.025 | -0.087 | -0.086 | 0.086 | 0.014 | -0.028
EXO5 (UniProt Q9H790) | – | – | -0.082 | -0.071 | – | 0.08 | – | – | – | –
EIF2B5, A0A3B3ITK8 | – | – | – | – | -0.054 | – | -0.455 | 0.16 | -0.134 | 0.313
FLT4 (UniProt P35916) | -0.202 | 0.013 | – | – | 0.162 | 0.106 | – | – | – | –
FAM111A (UniProt Q96PZ2) | -0.097 | 0.015 | 0.18 | 0.039 | 0.035 | -0.037 | – | – | – | –
EPB41 isoform 4 (UniProt P11171) | – | – | -0.077 | 0.053 | 0.089 | -0.096 | 0.124 | 0.044 | -0.165 | 0.036
GABPB1 isoform 3 (UniProt Q06547) | -0.086 | 0.034 | -0.017 | -0.012 | -0.037 | -0.016 | – | – | – | –
GART (UniProt C9JZG2) | – | – | -0.373 | -0.02 | 0.139 | – | -0.085 | -0.033 | 0.042 | -0.101
GAA (UniProt P10253) | – | – | 0.024 | 0.007 | -0.014 | -0.003 | 0.058 | 0.115 | 0.267 | -0.336
DUSP22 isoform 2 (UniProt Q9NRW4) | -0.022 | -0.001 | – | – | 0.036 | 0.109 | -0.039 | -0.073 | 0.064 | 0.038
EPN2 (UniProt I3L356) | – | – | – | – | 0.021 | – | -0.248 | 0.062 | -0.291 | 0.238
GAPVD1 (UniProt Q14C86) | – | – | – | – | -0.023 | – | – | – | – | –
FNDC3A (UniProt Q9Y2H6) | – | – | -0.247 | 0.059 | – | -0.03 | -0.057 | -0.125 | -0.293 | -0.064
GCN1 (UniProt Q92616) | -0.071 | 0.066 | -0.072 | 0.047 | 0.001 | -0.037 | 0.015 | -0.017 | 0.001 | -0.01
FOXL2 (UniProt P58012) | 0.023 | -0.013 | – | – | -0.15 | 0.076 | – | – | – | –

Target | log2 fold change (dasatinib) | log2 fold change [1] | log2 fold change (quisinostat) | log2 fold change [2] | log2 fold change [3] | log2 fold change [4] | log2 fold change (nilotinib) | log2 fold change [5] | log2 fold change [6] | log2 fold change (tipifarnib)
GCA (UniProt P28676) | – | – | – | – | -0.118 | -0.017 | 0.071 | -0.11 | 0.096 | -0.141
EPB41, A0A2R8Y783 | 0.028 | -0.11 | – | – | -0.108 | – | – | – | – | –
EIF2AK3 (UniProt Q9NZJ5) | -0.385 | 0.269 | – | – | 0.104 | -0.166 | 0.124 | 0.012 | -0.001 | -0.088
DST isoform 3 (UniProt Q03001) | – | – | – | – | – | -0.071 | – | – | – | –
FAT1 (UniProt Q14517) | – | – | 0.572 (active) | -0.105 | -0.017 | -0.071 | – | – | – | –
ESRRB isoform 1 (UniProt O95718) | – | – | – | – | – | 0.182 | – | – | – | –
FAM53B (UniProt Q14153) | 0.036 | 0.14 | -0.078 | 0.093 | – | 0.042 | 0.015 | 0.013 | 0.004 | -0.013
ERG28 (UniProt Q9UKR5) | 0.029 | 0.059 | – | – | -0.015 | – | – | – | – | –
FTSJ1 isoform 2 (UniProt Q9UET6) | – | – | – | – | -0.019 | – | – | – | – | –
DYNC1I2 isoform 2 (UniProt Q13409) | -0.058 | 0.046 | -0.009 | 0.024 | -0.008 | -0.025 | – | – | – | –
FAM204A (UniProt Q9H8W3) | – | – | -0.129 | 0.069 | – | 0.098 | – | – | – | –
GC isoform 3 (UniProt P02774) | 0.044 | -0.114 | 0.175 | -0.076 | – | – | – | – | – | –
DYRK1A isoform 2 (UniProt Q13627) | – | – | -0.095 | 0.139 | – | -0.047 | – | – | – | –
EWSR1 (UniProt H7BY36) | -0.104 | -0.025 | 0.112 | 0.118 | – | – | – | – | – | –
FYN (UniProt P06241) | 0.02 | 0.004 | 0.022 | -0.029 | -0.025 | 0.043 | – | – | – | –
EID1 (UniProt Q9Y6B2) | -0.306 | 0.32 | – | – | – | 0.133 | 0.067 | 0.085 | 0.05 | 0.021
FBRSL1, A0A3B3IRR3 | 0.01 | -0.042 | 0.031 | 0.029 | – | 0.066 | 0.034 | 0.022 | 0.013 | -0.073
